The record followed here is PMC7862700, “An all-to-all approach to the identification of sequence-specific readers for epigenetic DNA modifications on cytosine”.

Common to all, as to assay: DAPPL (digital affinity profiling via proximity ligation, sequencing); 10 mM Tris-HCl pH 7.5, 50 mM NaCl, 1 mM DTT, 4% glycerol, room temperature, 30 min; GST-TFs on glutathione beads, 16-mer random dsDNA library, 0.1% formaldehyde crosslink after washing; high values mean tight binding
Assay [1] concerns the target T1, FEV (Homo sapiens, UniProt Q99581 1-238).
T1 sequence: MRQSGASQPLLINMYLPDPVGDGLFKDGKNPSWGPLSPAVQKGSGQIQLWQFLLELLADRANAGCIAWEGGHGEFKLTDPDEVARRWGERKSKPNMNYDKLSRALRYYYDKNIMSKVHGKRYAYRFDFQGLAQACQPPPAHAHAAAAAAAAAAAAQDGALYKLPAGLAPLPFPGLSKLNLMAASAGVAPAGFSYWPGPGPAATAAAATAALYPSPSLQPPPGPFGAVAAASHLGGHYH
As to conditions: protein: recombinant; tags: N-terminal GST; dsDNA, one strand shown. The essentials:
(§1)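 Human transcription factors were made in yeast as GST fusions, captured on glutathione beads and barcoded with DNA. With a tag-only sample included, the pool was incubated with 200 nmole of a random double-stranded 16-mer DNA library in Tris/NaCl/DTT/glycerol buffer at room temperature for 30 min, then crosslinked with 0.1% formaldehyde after washing, ligated by proximity, amplified and sequenced. For binding signal, each hexamer's read frequency for a factor is divided by its frequency for the tag-only sample.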

Assay [2] concerns the target ETV5 (Homo sapiens, UniProt P41161 1-510). As to conditions: protein: recombinant; tags: N-terminal GST; dsDNA, one strand shown. The essentials:
as §1

Assay [3] deals with HSF1 (Homo sapiens, UniProt Q00613 1-529). As to conditions: protein: recombinant; tags: N-terminal GST; chain copies: 3; dsDNA, one strand shown. The essentials:
as §1

In assay [4] the target is T2, SPIC (Homo sapiens, UniProt Q8N5J4 1-248).
T2 sequence: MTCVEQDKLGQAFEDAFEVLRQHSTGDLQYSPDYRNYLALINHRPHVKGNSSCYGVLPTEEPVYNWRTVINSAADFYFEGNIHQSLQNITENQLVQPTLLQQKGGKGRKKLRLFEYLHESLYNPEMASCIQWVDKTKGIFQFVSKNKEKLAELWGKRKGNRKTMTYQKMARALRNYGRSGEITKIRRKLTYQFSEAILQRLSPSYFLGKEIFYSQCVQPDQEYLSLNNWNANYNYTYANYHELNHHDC
As to conditions: protein: recombinant; tags: N-terminal GST; dsDNA, one strand shown. The essentials: as §1

In assay [5] the target is ELF4 (Homo sapiens, UniProt Q99607 1-663). As to conditions: protein: recombinant; tags: N-terminal GST; dsDNA, one strand shown. The essentials:
as §1

Assay [6] addresses T3, ELK4 (Homo sapiens, UniProt P28324-2 1-405).
T3 sequence: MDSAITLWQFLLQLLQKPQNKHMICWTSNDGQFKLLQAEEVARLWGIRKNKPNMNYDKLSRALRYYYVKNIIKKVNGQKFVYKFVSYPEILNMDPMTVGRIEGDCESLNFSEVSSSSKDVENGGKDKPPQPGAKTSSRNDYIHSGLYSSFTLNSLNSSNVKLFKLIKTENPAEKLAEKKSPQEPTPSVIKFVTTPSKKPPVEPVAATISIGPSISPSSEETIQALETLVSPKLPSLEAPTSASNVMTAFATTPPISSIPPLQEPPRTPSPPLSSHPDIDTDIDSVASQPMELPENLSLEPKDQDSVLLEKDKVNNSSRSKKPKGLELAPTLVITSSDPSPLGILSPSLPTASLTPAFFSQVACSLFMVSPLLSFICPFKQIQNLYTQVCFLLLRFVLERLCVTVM
As to conditions: protein: recombinant; tags: N-terminal GST; dsDNA, one strand shown. The essentials: as §1

In assay [7] the target is T4, ETV2 (Homo sapiens, UniProt O00321 1-342).
T4 sequence: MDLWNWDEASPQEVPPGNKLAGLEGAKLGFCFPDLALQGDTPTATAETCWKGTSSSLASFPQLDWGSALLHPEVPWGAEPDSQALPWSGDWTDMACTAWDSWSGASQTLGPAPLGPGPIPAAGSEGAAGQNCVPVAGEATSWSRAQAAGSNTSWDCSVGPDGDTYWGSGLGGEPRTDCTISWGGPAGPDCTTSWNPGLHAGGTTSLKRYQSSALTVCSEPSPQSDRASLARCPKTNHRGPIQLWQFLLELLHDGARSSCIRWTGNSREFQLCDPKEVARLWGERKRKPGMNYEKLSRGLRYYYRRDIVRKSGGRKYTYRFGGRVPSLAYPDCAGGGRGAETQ
As to conditions: protein: recombinant; tags: N-terminal GST; dsDNA, one strand shown. The essentials: as §1

For assay [8], the target named is T5, ELF3 (Homo sapiens, UniProt P78545 1-371).
T5 sequence: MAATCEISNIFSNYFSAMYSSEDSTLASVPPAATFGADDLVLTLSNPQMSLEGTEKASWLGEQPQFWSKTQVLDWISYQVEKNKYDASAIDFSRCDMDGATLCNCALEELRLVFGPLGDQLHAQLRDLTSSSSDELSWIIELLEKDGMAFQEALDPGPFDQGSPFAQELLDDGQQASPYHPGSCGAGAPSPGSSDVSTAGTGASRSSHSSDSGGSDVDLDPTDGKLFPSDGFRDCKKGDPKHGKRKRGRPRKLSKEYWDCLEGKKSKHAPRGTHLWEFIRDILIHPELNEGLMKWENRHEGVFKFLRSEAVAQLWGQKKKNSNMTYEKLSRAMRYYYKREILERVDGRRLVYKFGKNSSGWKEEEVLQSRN
As to conditions: protein: recombinant; tags: N-terminal GST; dsDNA, one strand shown. The essentials: as §1

Assay [9] concerns the target CRX (Homo sapiens, UniProt O43186 1-299). As to conditions: protein: recombinant; tags: N-terminal GST; dsDNA, one strand shown. The essentials:
as §1

Assay [10] has as its target ETV1 (Homo sapiens, UniProt P50549 1-477). As to conditions: protein: recombinant; tags: N-terminal GST; dsDNA, one strand shown. The essentials:
as §1

For assay [11], the target named is T6, ERF (Homo sapiens, UniProt P50548 1-548).
T6 sequence: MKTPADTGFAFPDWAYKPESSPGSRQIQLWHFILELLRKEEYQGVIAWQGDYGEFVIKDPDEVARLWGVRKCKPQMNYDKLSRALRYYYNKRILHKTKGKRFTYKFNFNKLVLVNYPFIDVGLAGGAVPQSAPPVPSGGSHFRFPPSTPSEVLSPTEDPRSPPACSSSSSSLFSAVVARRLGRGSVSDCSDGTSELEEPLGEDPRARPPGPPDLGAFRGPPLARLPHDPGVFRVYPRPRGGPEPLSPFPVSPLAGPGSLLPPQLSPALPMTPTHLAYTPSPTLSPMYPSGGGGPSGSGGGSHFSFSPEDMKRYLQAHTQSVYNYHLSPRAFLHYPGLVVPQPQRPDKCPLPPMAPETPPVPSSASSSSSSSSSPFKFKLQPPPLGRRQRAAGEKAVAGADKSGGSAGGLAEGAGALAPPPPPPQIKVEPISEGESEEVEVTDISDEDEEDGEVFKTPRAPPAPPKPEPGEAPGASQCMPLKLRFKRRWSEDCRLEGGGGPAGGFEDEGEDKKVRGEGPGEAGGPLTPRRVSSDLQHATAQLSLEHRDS
As to conditions: protein: recombinant; tags: N-terminal GST; dsDNA, one strand shown. The essentials: as §1

Assay [12] concerns the target T7, ETV3L (Homo sapiens, UniProt Q6ZN32 1-361).
T7 sequence: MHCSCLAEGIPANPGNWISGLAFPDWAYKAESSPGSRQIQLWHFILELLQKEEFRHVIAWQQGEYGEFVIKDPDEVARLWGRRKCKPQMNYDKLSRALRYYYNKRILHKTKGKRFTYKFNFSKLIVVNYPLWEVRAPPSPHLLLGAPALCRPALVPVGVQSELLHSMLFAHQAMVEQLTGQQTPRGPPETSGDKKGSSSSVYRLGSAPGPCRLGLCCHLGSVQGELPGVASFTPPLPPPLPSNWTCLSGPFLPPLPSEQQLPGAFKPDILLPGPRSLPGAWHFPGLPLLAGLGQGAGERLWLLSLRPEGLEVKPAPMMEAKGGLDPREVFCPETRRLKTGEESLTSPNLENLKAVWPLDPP
As to conditions: protein: recombinant; tags: N-terminal GST; dsDNA, one strand shown. The essentials: as §1

Assay [13] concerns the target T8, ETS2 (Homo sapiens, UniProt P15036 1-469).
T8 sequence: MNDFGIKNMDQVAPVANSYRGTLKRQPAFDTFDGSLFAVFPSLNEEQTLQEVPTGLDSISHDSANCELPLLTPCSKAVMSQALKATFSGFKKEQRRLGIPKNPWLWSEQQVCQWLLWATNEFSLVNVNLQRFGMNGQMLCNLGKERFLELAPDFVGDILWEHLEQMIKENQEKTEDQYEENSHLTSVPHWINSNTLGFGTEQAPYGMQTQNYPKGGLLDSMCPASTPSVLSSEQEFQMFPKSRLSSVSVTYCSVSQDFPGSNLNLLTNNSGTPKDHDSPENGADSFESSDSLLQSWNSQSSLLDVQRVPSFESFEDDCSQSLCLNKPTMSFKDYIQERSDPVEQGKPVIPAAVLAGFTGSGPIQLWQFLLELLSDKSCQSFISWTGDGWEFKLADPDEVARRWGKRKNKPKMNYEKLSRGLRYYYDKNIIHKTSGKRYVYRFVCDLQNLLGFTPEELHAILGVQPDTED
As to conditions: protein: recombinant; tags: N-terminal GST; dsDNA, one strand shown. The essentials:
as §1

Assay [14] addresses T9, SPDEF (Homo sapiens, UniProt O95238 1-335).
T9 sequence: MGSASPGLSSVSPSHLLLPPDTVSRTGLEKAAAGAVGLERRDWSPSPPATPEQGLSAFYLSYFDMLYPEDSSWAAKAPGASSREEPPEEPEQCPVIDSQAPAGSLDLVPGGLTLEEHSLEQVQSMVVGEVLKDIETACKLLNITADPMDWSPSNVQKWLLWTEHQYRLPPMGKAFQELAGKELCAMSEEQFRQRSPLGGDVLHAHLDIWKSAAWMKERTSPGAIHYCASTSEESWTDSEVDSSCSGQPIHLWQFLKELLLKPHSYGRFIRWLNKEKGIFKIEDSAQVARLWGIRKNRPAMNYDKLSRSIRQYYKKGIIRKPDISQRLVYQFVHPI
As to conditions: protein: recombinant; tags: N-terminal GST; dsDNA, one strand shown. The essentials:
as §1

For assay [15], the target named is T10, ETV7 (Homo sapiens, UniProt Q9Y603 1-341).
T10 sequence: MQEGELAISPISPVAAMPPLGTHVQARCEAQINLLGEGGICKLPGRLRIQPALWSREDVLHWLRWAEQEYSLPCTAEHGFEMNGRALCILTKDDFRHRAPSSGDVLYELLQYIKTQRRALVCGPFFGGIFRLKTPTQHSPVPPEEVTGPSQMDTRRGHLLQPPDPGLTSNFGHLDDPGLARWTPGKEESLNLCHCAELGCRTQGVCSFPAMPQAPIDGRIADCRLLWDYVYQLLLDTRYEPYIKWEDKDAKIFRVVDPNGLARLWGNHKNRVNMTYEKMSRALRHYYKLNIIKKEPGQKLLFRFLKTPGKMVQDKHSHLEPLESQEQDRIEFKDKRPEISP
As to conditions: protein: recombinant; tags: N-terminal GST; dsDNA, one strand shown. The essentials:
as §1

The target in assay [16] is T11, ELF5 (Homo sapiens, UniProt Q9UKW6-2 1-255).
T11 sequence: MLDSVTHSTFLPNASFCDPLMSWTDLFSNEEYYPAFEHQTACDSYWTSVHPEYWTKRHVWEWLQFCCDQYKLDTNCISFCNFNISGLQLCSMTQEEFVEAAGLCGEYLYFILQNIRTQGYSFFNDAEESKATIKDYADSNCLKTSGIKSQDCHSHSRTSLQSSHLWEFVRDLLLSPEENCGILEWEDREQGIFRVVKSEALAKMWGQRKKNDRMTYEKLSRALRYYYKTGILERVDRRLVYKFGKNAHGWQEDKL
As to conditions: protein: recombinant; tags: N-terminal GST; dsDNA, one strand shown. The essentials: as §1

Assay [17] has as its target T12, ETV3 (Homo sapiens, UniProt P41162-2 1-143).
T12 sequence: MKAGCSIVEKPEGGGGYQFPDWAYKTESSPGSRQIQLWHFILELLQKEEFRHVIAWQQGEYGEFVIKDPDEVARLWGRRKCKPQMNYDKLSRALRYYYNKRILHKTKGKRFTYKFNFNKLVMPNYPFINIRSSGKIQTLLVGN
As to conditions: protein: recombinant; tags: N-terminal GST; dsDNA, one strand shown. The essentials: as §1

The target in assay [18] is ETV6 (Homo sapiens, UniProt P41212 1-452). As to conditions: protein: recombinant; tags: N-terminal GST; dsDNA, one strand shown. The essentials: as §1
ETV6, sequence (P41212 whole entry): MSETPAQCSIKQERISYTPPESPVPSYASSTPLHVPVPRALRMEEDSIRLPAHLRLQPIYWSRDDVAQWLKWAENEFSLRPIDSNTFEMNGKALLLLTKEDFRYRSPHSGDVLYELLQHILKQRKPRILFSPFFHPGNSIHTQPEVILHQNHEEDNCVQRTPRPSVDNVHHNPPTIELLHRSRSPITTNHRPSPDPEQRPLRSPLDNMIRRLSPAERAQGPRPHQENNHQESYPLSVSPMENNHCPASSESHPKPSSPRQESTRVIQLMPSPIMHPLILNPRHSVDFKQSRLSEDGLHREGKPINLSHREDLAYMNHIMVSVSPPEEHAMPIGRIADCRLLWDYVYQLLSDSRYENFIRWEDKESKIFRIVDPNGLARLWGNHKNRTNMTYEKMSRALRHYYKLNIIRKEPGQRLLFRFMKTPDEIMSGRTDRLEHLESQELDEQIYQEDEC

ELF4, sequence (Q99607 whole entry): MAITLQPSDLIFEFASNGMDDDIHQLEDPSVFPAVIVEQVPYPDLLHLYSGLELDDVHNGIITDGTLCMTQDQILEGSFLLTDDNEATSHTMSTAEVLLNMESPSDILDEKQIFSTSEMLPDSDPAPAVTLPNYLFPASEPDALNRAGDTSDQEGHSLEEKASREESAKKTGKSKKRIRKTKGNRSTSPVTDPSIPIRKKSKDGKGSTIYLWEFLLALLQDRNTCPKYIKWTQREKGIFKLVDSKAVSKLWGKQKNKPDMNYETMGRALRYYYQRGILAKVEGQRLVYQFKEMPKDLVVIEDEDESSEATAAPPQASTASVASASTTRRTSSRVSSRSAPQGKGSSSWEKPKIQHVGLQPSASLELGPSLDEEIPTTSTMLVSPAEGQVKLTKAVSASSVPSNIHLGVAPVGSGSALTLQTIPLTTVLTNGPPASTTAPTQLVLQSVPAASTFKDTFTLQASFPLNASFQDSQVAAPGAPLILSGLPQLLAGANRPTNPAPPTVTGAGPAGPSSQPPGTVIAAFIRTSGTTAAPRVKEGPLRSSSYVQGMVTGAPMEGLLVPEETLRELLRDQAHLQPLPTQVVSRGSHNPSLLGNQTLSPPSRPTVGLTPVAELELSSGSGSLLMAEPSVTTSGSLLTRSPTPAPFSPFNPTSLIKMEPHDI
ETV5, sequence (P41161 whole entry): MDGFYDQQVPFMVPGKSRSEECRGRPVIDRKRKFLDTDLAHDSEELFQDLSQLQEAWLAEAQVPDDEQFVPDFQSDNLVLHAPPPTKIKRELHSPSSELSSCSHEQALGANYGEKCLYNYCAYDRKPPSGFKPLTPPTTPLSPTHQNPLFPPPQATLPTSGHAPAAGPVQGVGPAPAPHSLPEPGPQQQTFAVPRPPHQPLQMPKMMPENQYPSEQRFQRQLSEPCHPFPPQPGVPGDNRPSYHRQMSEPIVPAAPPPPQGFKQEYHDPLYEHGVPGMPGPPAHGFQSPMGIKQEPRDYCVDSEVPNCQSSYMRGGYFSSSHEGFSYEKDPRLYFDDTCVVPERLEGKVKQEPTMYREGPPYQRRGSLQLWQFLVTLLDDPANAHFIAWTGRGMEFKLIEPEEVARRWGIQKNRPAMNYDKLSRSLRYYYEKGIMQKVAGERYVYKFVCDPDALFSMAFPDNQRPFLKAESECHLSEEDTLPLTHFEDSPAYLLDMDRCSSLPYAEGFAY
ETV1, sequence (P50549 whole entry): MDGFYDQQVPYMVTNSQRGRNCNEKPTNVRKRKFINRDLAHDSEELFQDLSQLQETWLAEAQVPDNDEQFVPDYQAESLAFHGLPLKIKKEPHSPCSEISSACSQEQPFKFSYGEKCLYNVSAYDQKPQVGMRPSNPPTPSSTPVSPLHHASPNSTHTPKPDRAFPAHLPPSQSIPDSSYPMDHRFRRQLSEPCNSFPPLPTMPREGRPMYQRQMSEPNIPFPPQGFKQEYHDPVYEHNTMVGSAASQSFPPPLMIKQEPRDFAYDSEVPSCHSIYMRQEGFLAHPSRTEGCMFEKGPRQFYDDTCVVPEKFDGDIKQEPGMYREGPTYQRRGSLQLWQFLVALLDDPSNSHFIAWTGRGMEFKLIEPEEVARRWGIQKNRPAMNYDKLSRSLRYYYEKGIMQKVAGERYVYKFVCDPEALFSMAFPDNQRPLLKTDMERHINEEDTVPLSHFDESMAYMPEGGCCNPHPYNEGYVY
HSF1, sequence (Q00613 whole entry): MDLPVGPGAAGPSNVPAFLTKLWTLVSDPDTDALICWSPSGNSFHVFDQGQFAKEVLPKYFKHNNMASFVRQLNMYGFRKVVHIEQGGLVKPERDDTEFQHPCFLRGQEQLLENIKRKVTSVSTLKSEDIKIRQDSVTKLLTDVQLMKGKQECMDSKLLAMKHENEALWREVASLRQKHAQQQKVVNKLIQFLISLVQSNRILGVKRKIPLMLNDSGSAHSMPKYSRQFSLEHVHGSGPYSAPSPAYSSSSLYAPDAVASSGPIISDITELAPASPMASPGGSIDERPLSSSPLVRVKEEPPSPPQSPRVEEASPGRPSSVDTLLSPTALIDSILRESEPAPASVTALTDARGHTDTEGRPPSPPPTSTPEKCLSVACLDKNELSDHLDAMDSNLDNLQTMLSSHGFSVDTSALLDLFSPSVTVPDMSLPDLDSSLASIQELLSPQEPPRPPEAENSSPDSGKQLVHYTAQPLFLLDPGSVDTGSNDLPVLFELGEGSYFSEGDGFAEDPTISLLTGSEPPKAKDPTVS
CRX, sequence (O43186 whole entry): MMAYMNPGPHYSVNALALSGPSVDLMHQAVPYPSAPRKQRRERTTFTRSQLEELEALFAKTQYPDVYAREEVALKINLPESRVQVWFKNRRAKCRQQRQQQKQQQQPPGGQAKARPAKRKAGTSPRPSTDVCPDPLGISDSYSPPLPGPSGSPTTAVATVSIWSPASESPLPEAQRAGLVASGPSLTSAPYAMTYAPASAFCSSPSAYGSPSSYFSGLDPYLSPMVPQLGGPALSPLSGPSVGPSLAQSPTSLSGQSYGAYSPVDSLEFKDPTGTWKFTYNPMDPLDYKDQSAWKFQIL

Turning to ATTTGG, the binding signal is 1.4 fold enrichment (6-mer frequency, TF over GST control) in assay [1]; 1.36 fold enrichment (6-mer frequency, TF over GST control) in assay [2]; 1.5 fold enrichment (6-mer frequency, TF over GST control) in assay [3]; 1.34 fold enrichment (6-mer frequency, TF over GST control) in assay [4]; 1.26 fold enrichment (6-mer frequency, TF over GST control) in [5]; 1.43 fold enrichment (6-mer frequency, TF over GST control) in [6]. Moreover, the binding signal is 1.37 fold enrichment (6-mer frequency, TF over GST control) in [7]; 1.44 fold enrichment (6-mer frequency, TF over GST control) in assay [8]; 1.73 fold enrichment (6-mer frequency, TF over GST control) in assay [9]; 1.36 fold enrichment (6-mer frequency, TF over GST control) in [10]; 1.54 fold enrichment (6-mer frequency, TF over GST control) in assay [11]; 1.46 fold enrichment (6-mer frequency, TF over GST control) in assay [12]. Moreover, the binding signal is 1.38 fold enrichment (6-mer frequency, TF over GST control) in assay [13]; 1.34 fold enrichment (6-mer frequency, TF over GST control) in assay [14]; 1.41 fold enrichment (6-mer frequency, TF over GST control) in assay [15]; 1.37 fold enrichment (6-mer frequency, TF over GST control) in assay [16]; 1.35 fold enrichment (6-mer frequency, TF over GST control) in assay [17]; 1.45 fold enrichment (6-mer frequency, TF over GST control) in [18].
